Assay results reported in PubChem BioAssay (EPA / NIEHS).
Records with an inconclusive call do not appear. Calls of active or inactive are those of the source. The calls were made as follows, unless noted: active = hit-call score of the fitted dose curve at least 0.9, where 1 is the maximum; inactive = score below 0.9.

Key:
[1] = test system: TTR (gene 7276); test: CCTE_GLTED_hTTR_0.125uM: CCTE's human Transthyretin (hTTR) Inhibition Assay, with 0.125uM TTR, Great Lakes Toxicology and Ecology Division (GLTED) Lab (AID 2284431);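 also: hits lower the fluorescence signal relative to DMSO baseline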
How it was run: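 TTR at 0.125uM incubated 2 h with test chemical; displacement of bound ANSA read by fluorescence (ex 380, em 475). Activity is signal loss versus DMSO baseline.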

[2] = test system: SRY-box transcription factor 17 (SOX17) Protein Expression, Deisenroth Lab, SOX17 (gene 64321); test: CCTE_Deisenroth_DEVTOX-GLR_Endo_SOX17: CCTE's DevTox GLR-Endo Assay Evaluation of SRY-box transcription factor 17 (SOX17) Protein Expression, Deisenroth Lab (AID 2284413)
How it was run: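 Seed RUES2-GLR cells 24 h; start endoderm differentiation; dose at 0 and 24 h (1 nM - 200 uM, 10 points); fix at 48 h, stain nuclei, image 5 fields/well; compute SOX17+/total cells vs 0.2% DMSO.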

[3] = test system: Brachyury (BRA) Protein Expression, TBXT (gene 6862); test: CCTE_Deisenroth_DEVTOX-GLR_Endo_BRA: CCTE's DevTox GLR-Endo Assay Evaluation of Brachyury (BRA) Protein Expression, Deisenroth Lab (AID 2284417)
How it was run: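 Percent BRA+ (mesoderm) RUES2-GLR cells after 48 h differentiation with two exposures, 1 nM - 200 uM; 0.2% DMSO control subtracted.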

[4] = CCTE_Deisenroth_DEVTOX-GLR_Endo_CellCount: Viability Assessment in CCTE's DevTox GLR-Endo Assay, Deisenroth Lab (AID 2284420)
Procedure: CCTE_Deisenroth_DEVTOX-GLR_Endo assay is a cell-based, multiplex-readout assay that uses RUES2-GLR, a human pluripotent cell line, with measurements taken at 48 hours after chemical dosing in a 384-well microplateCCTE_Deisenroth_DEVTOX-GLR_Endo_CellCount is 1 of 4 assay components calculated from the CCTE_Deisenroth_DEVTOX-GLR_Endo assay and it measures cell count. Using fluorescent nuclear staining, loss-of-signal activity can be used to understand changes in cell viability with fluorescent microscopy. It is designed to make measurements of nuclei counts as a surrogate for cell number, as detected with optical fluorescence microscopy by Perkin Elmer Harmony nuclei detection algorithm. To generalize the intended target to other relatable targets, this assay component is annotated to the cell cycle intended target family, where the subfamily is cytotoxicity.Data from the assay component CCTE_Deisenroth_DEVTOX-GLR_Endo_CellCount was analyzed as 1 assay endpoint. The endpoint the percent change in cell count relative to the 0.2% DMSO control in the CCTE_Deisenroth_DEVTOX-GLR_Endo assay. Furthermore, this assay endpoint can be referred to as a primary readout, because this assay has produced multiple assay endpoints where this one serves as a measure of cytotoxicity.
All assay protocols are aligned to the DevTox GLR-Endo assay workflow. Cells are seeded into 384-well microplates for 24 hours prior to initiating differentiation in defined media for a total duration of 48 hours. A total of two chemical exposures are administered in 24-hour intervals during the 48-hour differentiation period. At the assay termination point, cells are fixed and stained with a fluorescent dye demarcating the nucleus. High-content imaging is used to acquire brightfield and fluorescent channel images across 5 fields per well. Cell identification and mean biomarker fluorescence intensities are calculated with image analysis software to determine the total cell counts for viability assessment and the biomarker expression frequency for each lineage-dependent assay. A typical experimental design tests a 10-point concentration series (1 nM - 200 uM) for 28 compounds in single technical replicate. Assay plate controls include non-differentiated pluripotent cells (baseline control), lineage-specific differentiated cells (differentiation control), and DMSO solvent exposed differentiated cells (solvent control). Experiments typically comprise a minimum of four experimental replicates (n=4).

[5] = test system: SRY-box transcription factor 2 (SOX2) Protein Expression, Deisenroth Lab, SOX2 (gene 6657); test: CCTE_Deisenroth_DEVTOX-GLR_Pluri_SOX2: CCTE's DevTox GLR-Pluri Assay Evaluation of SRY-box transcription factor 2 (SOX2) Protein Expression, Deisenroth Lab (AID 2284428)
How it was run: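 Percent SOX2+ cells (SOX2+ count per total cells, fluorescent imaging) in RUES2-GLR human pluripotent line, expressed relative to 0.2% DMSO. Compounds dosed twice at 24 h intervals during 48 h, 1 nM - 200 uM, 10 concentrations.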

[6] = test system: Brachyury (BRA) Protein Expression, Deisenroth Lab, TBXT (gene 6862); test: CCTE_Deisenroth_DEVTOX-GLR_Pluri_BRA: CCTE's DevTox GLR-Pluri Assay Evaluation of Brachyury (BRA) Protein Expression, Deisenroth Lab (AID 2284429; active = hit-call score of the fitted dose curve at least 0.9, where 1 is the maximum)
How it was run: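 An inducible fluorescent BRA reporter in RUES2-GLR cells tracks mesoderm differentiation. Compounds (10 concentrations, 1 nM - 200 uM) are dosed twice within a 48-h differentiation. The endpoint subtracts the 0.2% DMSO control from percent BRA+ cells.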

[7] = CCTE_Deisenroth_DEVTOX-GLR_Pluri_CellCount: Viability Assessment in CCTE's DevTox GLR-Pluri Assay Evaluation of Total Cell Counts, Deisenroth Lab (AID 2284430)
How it was run: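 RUES2-GLR human pluripotent cells, seeded 24 h, then differentiated 48 h with two chemical exposures 24 h apart; 10-point series 1 nM - 200 uM. Fixed, nuclear-stained, imaged (5 fields/well); nuclei count as % change vs 0.2% DMSO.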

[8] = test system: SRY-box transcription factor 17 (SOX17) Protein Expression, Deisenroth Lab, SOX17 (gene 64321); test: CCTE_Deisenroth_DEVTOX-GLR_Pluri_SOX17: CCTE's DevTox GLR-Pluri Assay Evaluation of SRY-box transcription factor 17 (SOX17) Protein Expression, Deisenroth Lab (AID 2284427; active = hit-call score of the fitted dose curve at least 0.9, where 1 is the maximum)
How it was run: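 The endpoint is SOX17+ cells as a fraction of cell count, corrected for the 0.2% DMSO control and obtained by high-content fluorescence imaging of fixed cells. Cells were RUES2-GLR under a 48-hour endoderm differentiation, dosed twice at 24-hour intervals over 1 nM–200 uM.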

In the case of O=C(OC[C@H]1O[C@@H](OC(=O)c2cc(O)c(O)c(OC(=O)c3cc(O)c(O)c(O)c3)c2)[C@H](OC(=O)c2cc(O)c(O)c(OC(=O)c3cc(O)c(O)c(O)c3)c2)[C@@H](OC(=O)c2cc(O)c(O)c(OC(=O)c3cc(O)c(O)c(O)c3)c2)[C@@H]1OC(=O)c1cc(O)c(O)c(OC(=O)c2cc(O)c(O)c(O)c2)c1)c1cc(O)c(O)c(OC(=O)c2cc(O)c(O)c(O)c2)c1, the AC50 [1] is reported as 0.252 µM (active).
With O=C1CCC(N2C(=O)c3ccccc3C2=O)C(=O)N1 (stereo not drawn) the AC50 [2] was 1.56 µM (active), the outcome [3] was “inactive” and the outcome [4] was “inactive”. For the same compound, the outcome [5] was “inactive”, the outcome [6] was “inactive” and the outcome [7] was “inactive”.
In the case of Nc1nc2ncc(CNc3ccc(C(=O)N[C@@H](CCC(=O)O)C(=O)O)cc3)nc2c(=O)[nH]1, the outcome [2] is reported as “inactive”, the outcome [3] is reported as “inactive” and the outcome [4] is reported as “inactive”. For the same compound, the outcome [5] was “inactive” and the outcome [7] was “inactive”.
With Oc1ccc2c(c1)-c1ccccc1C2 the AC50 [1] was 7.96 µM (active).
In the case of C[C@](N)(Cc1ccc(O)c(O)c1)C(=O)O, the outcome [2] is reported as “inactive”, the outcome [3] is reported as “inactive” and the outcome [4] is reported as “inactive”. The AC50 [5] was 0.308 µM (active), the AC50 [6] was 153 µM (active) and the outcome [7] was “inactive”.
With Cn1cnc([N+](=O)[O-])c1Sc1ncnc2nc[nH]c12 the AC50 [1] was 25.1 µM (active).
For Cn1c(=O)c2c(ncn2C)n(C)c1=O, the outcome [2] was “inactive”, the outcome [3] was “inactive” and the outcome [4] was “inactive”. The outcome [5] was “inactive” and the outcome [7] was “inactive”.
With COc1ccc(/C=C/S(=O)(=O)NC(=O)c2ccc(C)cc2Cl)cc1 the AC50 [1] was 12.1 µM (active).
For O=C(NS(=O)(=O)/C=C/c1ccccc1)c1ccc(F)cc1Cl, the AC50 [1] was 13 µM (active).
For CC[C@H](C)C(=O)O[C@H]1C[C@@H](C)C=C2C=C[C@H](C)[C@H](CC[C@@H]3C[C@@H](O)CC(=O)O3)[C@H]21, the AC50 [2] was 6.57 µM (active), the AC50 [3] was 54.2 µM (active) and the AC50 [4] was 2.81 µM (active). For the same compound, the AC50 [8] was 100 µM (active), the AC50 [5] was 14.5 µM (active) and the AC50 [6] was 20.8 µM (active). For the same compound, the AC50 [7] was 9.67 µM (active).
For COC(=O)c1c(Cl)c(Cl)c(C(=O)OC)c(Cl)c1Cl, the AC50 [1] was 0.0546 µM (active).
In the case of O=C(O)c1cc(N=Nc2ccc(S(=O)(=O)Nc3ccccn3)cc2)ccc1O, the outcome [2] is reported as “inactive”, the outcome [4] is reported as “inactive” and the outcome [8] is reported as “inactive”. The AC50 [5] was 100 µM (active), the outcome [6] was “inactive” and the outcome [7] was “inactive”. For the same compound, the AC50 [1] was 0.422 µM (active).
In the case of C=CCCCCCCCCC(=O)O, the AC50 [1] is reported as 7.39 µM (active).
With Nc1ccc(Nc2ccccc2)cc1 the AC50 [1] was 31.5 µM (active).
With NC(=O)NO the outcome [2] was “inactive”, the outcome [3] was “inactive” and the AC50 [4] was 61.3 µM (active). The outcome [8] was “inactive”, the outcome [5] was “inactive” and the outcome [6] was “inactive”. The outcome [7] was “inactive”.
With CC(C)=CCCC(C)CCO (stereo not drawn) the AC50 [1] was 45.8 µM (active).
In the case of O=C(O)c1cccc(Oc2ccccc2)c1, the AC50 [1] is reported as 0.542 µM (active).
